Measured values as given in PubChem BioAssay (NCI).
The panel holds about 83,000 compounds, 20% with a hit somewhere; the sample as a whole holds those more often.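 The endpoint reported here, percent growth, reads 100 for growth as untreated, 0 for no net growth and -100 for all cells dead.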 Calls of active or inactive are those of the source. How the source made its calls: active means growth percent below 10; inactive means the rest.

Key:
Assay in all cases: NCI-60 one-dose screen, 48 h (100 = growth as untreated, 0 = no growth, -100 = all killed)
Conditions in all cases: 10 µM
[1] = tested on: RPMI-8226 leukemia
[2] = tested on: OVCAR-8 ovarian
[3] = tested on: OVCAR-5 ovarian
[4] = tested on: OVCAR-4 ovarian
[5] = tested on: SK-OV-3 ovarian
[6] = tested on: IGROV1 ovarian
[7] = tested on: OVCAR-3 ovarian
[8] = tested on: HS 578T breast
[9] = tested on: NCI/ADR-RES ovarian
[10] = tested on: T-47D breast

Measured: growth

CCOC(=O)N1C/C(=C/c2ccc(F)cc2)C(=O)/C(=C/c2ccc(F)cc2)C1
inactive: [3] 24.2% | [5] 12.7% | [10] 30.5%
active: [1] -29% | [2] 9.76% | [4] 9.8% | [6] -34.1% | [7] -29.2% | [8] -10.5% | [9] 9.49%

CCN1CCC(CCOC)(CN2c3ccccc3Sc3ccc(Cl)cc32)C1 (stereo not given)
inactive: [1] 47.4% | [2] 73.7% | [3] 54.4% | [4] 46.3% | [5] 78.7% | [6] 30.7% | [7] 64.8% | [8] 51.5% | [9] 75.8% | [10] 70.5%

O=C1Nc2ccccc2C1=NC1CCCCC1
inactive: [1] 103% | [2] 98.1% | [3] 106% | [4] 96.3% | [5] 95.4% | [6] 88.5% | [7] 103% | [8] 116% | [9] 103% | [10] 83.1%

COc1ccccc1CNCCCN1C(=O)c2ccc3c4c(ccc(c24)C1=O)C(=O)N(CCCN)C3=O
active: [1] -13.6% | [2] -24.2% | [3] -29.7% | [4] -67.1% | [6] -52.7% | [7] -27.8% | [8] -13% | [10] -42.6%
inactive: [5] 27.3% | [9] 59.4%

COc1ccc2c(c1)N(CCO)C1=C(C(=O)OC1)C2c1ccc(OC)c(OC)c1 (stereo not given)
active: [7] -18.2%
inactive: [1] 62.9% | [2] 48.7% | [3] 47.7% | [4] 64.6% | [5] 40.5% | [6] 53.4% | [8] 31% | [9] 71.8% | [10] 45.5%

CC(=O)O[C@]1(C)CC[C@H]2[C@H](CNCCc3ccc(Cl)cc3)C(=O)O[C@@H]2C2=C(C)C(=O)C[C@H]21
inactive: [1] 64.7% | [2] 93.1% | [3] 100% | [4] 87.4% | [5] 101% | [6] 97.5% | [7] 99.2% | [8] 150% | [9] 109% | [10] 92.3%

N=C(N)c1ccc(-c2ccc(-c3ccccc3)o2)nc1
inactive: [1] 38.6% | [2] 92.6% | [3] 85% | [4] 75.3% | [5] 100% | [6] 95.7% | [7] 106% | [8] 131% | [9] 100% | [10] 81.5%

COc1cc(Cl)cc(-c2nn(-c3cccc(NC(=O)Nc4ccc(Cl)c(C(F)(F)F)c4)c3)cc2-c2ccncc2)c1
inactive: [3] 19.2% | [4] 16.6% | [5] 12% | [6] 30.2% | [8] 14.6%
active: [1] -29.1% | [2] 8.71% | [7] -22.6% | [9] 6.07% | [10] 8.1%

CCN(CC)CCCOCCCNc1cc(OC)cc2cccnc12
inactive: [1] 80.3% | [2] 92.1% | [3] 102% | [4] 26.6% | [5] 97.3% | [6] 75.2% | [7] 65.9% | [8] 100% | [9] 95.4% | [10] 33.9%

N#CCCN1C/C(=C/c2ccc(Br)cc2)C(=O)/C(=C/c2ccc(Br)cc2)C1
active: [1] -14% | [2] -17.3% | [3] 2.15% | [4] 0.905% | [5] 9.84% | [6] -69.1% | [7] -65.2% | [10] 6.33%
inactive: [8] 12.4% | [9] 16.8%

COc1cc(-c2nc(-c3nnc(-c4ccccc4Cl)o3)c3ccccn23)cc(OC)c1OC
inactive: [1] 50.2% | [2] 47.8% | [3] 92.5% | [4] 77.4% | [5] 84.5% | [6] 111% | [7] 86.4% | [8] 83.1% | [9] 66.4% | [10] 61.4%
